TDP1 cell CPT: growth inhibition of DT40 Tdp1-/-;hTDP1 cells with camptothecin (screen for TDP1 inhibitors); actives 12% (n = 420,000); chicken DT40 Tdp1-/-;hTDP1 cells + 20 nM CPT, ATP luminescence, 48 h; Potency, µM (top dose mostly 46.2 µM), inactives show top-dose activity change, negative = growth inhibition, hits mostly inhibitors; AID 686979; also: potency is read from the fitted curve at half-maximal effect; nearly all actives have a fitted effect of over 55% in size
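Cell growth measured by CellTiter-Glo luminescence after a minimum 48 h, 37 C compound exposure with 20 nM CPT in Tdp1-knockout DT40 cells stably expressing hTDP1, seeded 400/well; qHTS titration format.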
DT40 TDP1 no CPT: qHTS for Inhibitors of human tyrosyl-DNA phosphodiesterase 1 (TDP1): qHTS in cells in absence of CPT; actives 15% (n = 420,000); Potency, µM (doses to about 46.2 µM), for inactives: top-dose activity change, negative = growth inhibition, usual class: inhibitors; DT40 Tdp1-/- hTDP1 cells, no CPT, ATP luminescence, 48 h; also: potency is read from the fitted curve at half-maximal effect; nearly all actives have a fitted effect of over 55% in size
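No-CPT arm: Tdp1-/-;hTDP1 DT40 cells (400/well) plus compounds, incubated ≥48 hr at 37 °C. Readout CellTiter-Glo luminescence.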
HT1080 IDH1KD tx: HT-1080 IDH1 knockdown cell toxicity (counter line); HT-1080 IDH1 knockdown viability, ATP luminescence, 48 h; Potency, µM (doses to about 46.1 µM), for inactives: at the top dose activity, negative = toxicity, hits mostly cytotoxic; AID 686971; actives 2% (n = 360,000);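 also: potency is read from the fitted curve at half-maximal effect; 0% = DMSO wells and -100% = cell-free medium wells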
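CellTiter-Glo luminescence after 48 h compound exposure at 37 degrees C of IDH1-knockdown HT-1080 cells in 5% FBS RPMI. %Activity scaled between DMSO wells and cell-free media wells, with curves fitted and assigned curve classes.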
IL1B secr inh: blocks inflammasome-driven IL-1 beta release. THP-1 LPS/ATP IL-1B secretion, AlphaLISA, 16 h; active compounds read low. activity change, % at 57.5 µM. actives 4.7% (n = 360,000). AID 743279; in the data active = activity change below about -50%; inconclusive = mostly about -30% to -49%
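THP-1 cells pretreated 1 hr with compounds (up to 57.5 uM final), then stimulated with LPS (250 ng/mL final) plus ATP (1.25 mM final); secreted IL-1B measured by AlphaLISA after 16 hr, decreased signal indicating inhibition.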
HT1080-NT tox: kills 2HG-producing HT-1080-NT fibrosarcoma cells | HT-1080-NT fibrosarcoma viability, CellTiter-Glo ATP luminescence, 48 h | actives 1.6% (n = 360,000) | AID 686970 | Potency, µM (titrated, usually from 46.1 µM), without a hit: at the top dose activity, negative = less viability, hits mostly cytotoxic;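 also: NT is the 2HG producing partner of a matched IDH1 knockdown line; potency is read from the fitted curve at half-maximal effect; 0% = DMSO-treated cells and -100% = media-only wells without cells; nearly all actives have a fitted effect of over 55% in size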
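Compounds were tested in concentration-response format on HT-1080-NT cells for 48 hours at 37 degrees C. Cell viability came from CellTiter-Glo luminescence; curves were classified by r2, response magnitude and activity.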
* = called active by the depositor; i = inactive; ? = inconclusive; · = no result shown; ! = not active in a repeat. Sampled rows, rich in hits. Any-hit rate of the full collection: about 19%. Unless noted, calls follow the shape of the dose curve; as a rule, active = well fitted curve in the direction sought with a large enough effect; inconclusive = small, poorly fitted or top-dose-only effect, or another doubt; inactive = no such curve, though single readings can be large; an effect the other way counts as inactive or inconclusive. Unless noted, % is scaled to controls: 0 for no effect and ±100 for the full control effect.

SMILES	TDP1 cell CPT	DT40 TDP1 no CPT	HT1080 IDH1KD tx	IL1B secr inh	HT1080-NT tox
CCOc1ccc(S(=O)(=O)N(C)CC(=O)NCc2ccc3c(c2)OCO3)cc1	-14.2%	-16.9%	-2.4%	-4.8	12.0%
CNC(=O)CSc1nc2cccnc2n1C1CCCCC1	-15.2%	?	3.5%	19.2	6.8%
COc1ccc(NC(=O)C2(C)Cc3c(-c4ccc(N(C)C)cc4)ccnc3O2)cc1 (stereo unspecified)	29.1µM*	?	?	-2.6	?
CCN(CC)C(=O)N1CCN(C)CC1	1.01µM*!	?	17.1%	-12.5	17.1%
O=C(Nc1ccc2c(c1)N(Cc1ccccc1)C(=O)c1ccccc1S2)NC1CC1	-2.5%	-12.4%	-4.6%	-8.4	-15.5%
Cc1ccc(Cc2c(-c3ccccc3)nc3c4ccccc4ccn23)cc1	23.1µM*	20.6µM*	-1.9%	47.4	-4.4%
COc1ccc(NS(=O)(=O)c2cc(C)ccc2NC(=O)c2cc(C)oc2C)cc1	0.92µM*	0.581µM*	0.92µM*	55.4	0.581µM*
Cc1ccc(NC(=O)c2cnc(SCC(=O)NCC3CCCO3)n(C)c2=O)cc1C (stereo unspecified)	20.6µM*	23.1µM*	10.3%	-98.3*	15.2%
Cc1cc(OCC(=O)Nc2ccc(CN3CCOCC3)cc2)ccc1Cl	-73.7%	?	-8.8%	-51.4*	-2.5%
Cc1ccc(NC(=O)COC(=O)c2ccc3c(c2)NC(=O)C2CCCN32)cc1 (stereo unspecified)	16.4µM*	?	-8.1%	6.1	?
O=C(Nc1cccc(-c2ccc(N3CCCCC3)nn2)c1)c1ccco1	?	13µM*	-14.6%	-9.2	0.5%
COc1ccc(-n2ccnc2CN2CCCC(CO)(Cc3cccc(OC)c3)C2)cc1 (stereo unspecified)	?	25.9µM*	-5.2%	2.2	-23.6%
O=C(N/N=C/c1sc(N2CCOCC2)nc1-c1ccccc1)c1cccc(S(=O)(=O)N2CCCC2)c1	2.59µM*	4.61µM*	?	55.9	-3.5%
CCCc1nc(SC)ncc1C(=O)N1CCN(c2ccc(Cl)cc2)CC1	?	23.1µM*	·	·	·
COc1ccc(/C(C)=N/NC(=O)c2cc(-c3cccnc3)nc3ccccc23)cc1	-23.4%	-21.9%	8.5%	53.0	9.1%
COc1cc(C(=O)Nc2nc(-c3cc(C)ccc3C)c(C)s2)ccc1OCC(=O)Nc1ccc(F)cc1	?	?	-10.5%	32.4	-8.1%
CC(C)(C)c1cc(C(=O)Nc2ccc(F)cc2)n(Cc2ccc(F)cc2)n1	?	20.6µM*	?	?	?
Cc1cc(C)nc(NC(=O)CN2C(=O)c3ccccc3C2=O)n1	-5.3%	1.9%	1.3%	-4.6	-3.1%
CC(=O)Nc1ccc(NS(=O)(=O)c2cc(-c3cnc(C4CC4)o3)ccc2C)cc1	2.91µM*	2.31µM*	-5.9%	41.0	-3.9%
Cc1cccc(NC(=O)Cn2c(=O)nc(-c3ccccc3)c3ccccc32)c1C	?	20.6µM*	·	·	·
ON=C1c2ccccc2-c2ccc(Br)cc21	29.1µM*	23.1µM*	12.1%	0.0	-2.7%
CCOC(=O)C1CCCN(C(=O)c2cc(Nc3ccc(OC)cc3)nc3ccccc23)C1 (stereo unspecified)	20.6µM*	14.6µM*	-8.5%	-0.7	-0.1%
CCC(=O)N1CCCc2cc(S(=O)(=O)N3CCC(C(=O)Nc4ccc(C#N)cc4)CC3)ccc21	18.4µM*	?	·	·	·
CC(=O)N1CCN(C)CC1	-4.7%	-5.9%	·	·	·
COc1ccc(C2(c3ccc(OC)cc3)NC(=O)N(CC(=O)Nc3cc(C)ccc3OC)C2=O)cc1	18.4µM*	?	?	-16.3	-18.7%
SMILES	TDP1 cell CPT	DT40 TDP1 no CPT	HT1080 IDH1KD tx	IL1B secr inh	HT1080-NT tox
COc1ccc(-n2cc(C(=O)NCCc3cc(OC)ccc3OC)c3ccccc3c2=O)cc1	16.4µM*	20.6µM*	·	·	·
Cc1ccc(S(=O)(=O)N2CN(CC3CCCO3)c3nc4ccccc4nc32)cc1 (stereo unspecified)	-15.0%	?	-10.0%	22.3	1.4%
CC(C)C[C@H]1CN=C(N(C)C)N1CCc1cccc(F)c1	-28.3%	-28.8%	-1.8%	-15.3	0.0%
CC(C)(C)OC(=O)N1CCC(c2c(C(=O)N3CCOCC3)cnn2-c2cccc(F)c2)CC1	-4.9%	7.6%	·	·	·
O=C(CCN1C(=O)/C(=C\c2ccccc2)SC1=S)NNC(=O)c1ccccc1O	20.6µM*	25.9µM*	?	38.1	?
Cc1ccnc(SCC(=O)N2CCc3ccccc32)n1	-10.5%	-12.1%	4.7%	-4.9	16.3%
CSc1ccc(C(=O)C2CCCN(C(=O)c3ccsc3)C2)cc1 (stereo unspecified)	?	?	11.2%	0.0	3.7%
O=C(c1ccncc1)N1N=C(c2ccc(Cl)cc2)CC1c1ccccc1O (stereo unspecified)	?	?	-16.9%	?	-20.7%
O=C(Nc1ccc(N2CCOCC2)cc1)c1ccc(Br)o1	-11.2%	-23.1%	-7.5%	?	-1.3%
CCOC(=O)N1CCC(NC(=O)c2cnn(-c3ccc(C)cc3C)c2C2CCN(C(=O)OC(C)(C)C)CC2)CC1	-27.0%	-24.2%	·	·	·
CSc1nc(NCc2ccco2)c2sc3nc(C(C)C)c4c(c3c2n1)CC(C)(C)OC4	-10.8%	-22.3%	-4.3%	-17.3	-4.9%
Cc1cccc(C(=O)Nc2ccc(-c3nc4cc(C(C)C)ccc4o3)cc2)c1	16.4µM*	16.4µM*	·	·	·
Cc1cc(C(=O)NC2CC(C)(C)Cc3c2cnn3-c2ccccc2)n(C)n1 (stereo unspecified)	?	?	-13.2%	16.9	1.4%
COc1ccc(-c2noc(CSc3nnc(-c4ccncc4)n3-c3ccc(OC)cc3)n2)cc1	23.1µM*	?	·	·	·
COc1ccc(C(=O)N2CCC3(CCCN(Cc4ccccc4OC)C3)CC2)cc1	-0.4%	-14.5%	·	·	·
COc1ccc(C(=O)CN2C(=O)NC3(CCCc4ccccc43)C2=O)c(OC)c1 (stereo unspecified)	-8.2%	-14.9%	5.6%	-7.7	0.0%
CC1(C(=O)NCCc2ccccc2)Cc2c(-c3cccc(C(F)(F)F)c3)ccnc2O1 (stereo unspecified)	?	?	?	56.2	?
CN(C)CCCCCCNc1cc(N2CCN(C)CC2)ncn1	-8.9%	0.1%	·	·	·
COc1ccccc1-c1ccc(SCc2ccc(C)cc2)nn1	?	14.6µM*	-2.7%	-18.4	-2.9%
CCC1C(=O)n2nc(-c3ccccc3)cc2N=C1C (stereo unspecified)	8.2µM*	10µM*	-4.9%	25.1	-11.0%
CCc1ccccc1N1CN(Cc2cccnc2)CNC1=S	4.3%	-6.5%	-2.2%	-6.1	-12.2%

High-throughput results from PubChem BioAssay.
